Each structure is given as a SMILES string. Active and inactive are the calls of the source. How the source made its calls: active means hit-call score of the fitted dose curve at least 0.9, where 1 is the maximum; inactive means score below 0.9.

Data on three compounds can be found in PubChem BioAssay (EPA / NIEHS).

Holding throughout (conditions): mRNA level, 48 h; actives raise or lower the signal
Read-out in one assay: BCL2L11 (gene 10018)
As to the kind of experiment: LTEA_HepaRG_BCL2L11: Life Technologies and Expression Analysis (LTEA) Assay for Bcl-2 (BCL2L11) gene using HepaRG (AID 2283473). In short, it runs like this: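 HepaRG, 48 h exposure, 8-pt half-log series from 100 uM in 0.5% DMSO, duplicates; qRT-PCR (Fluidigm TaqMan) for BCL2L11, housekeeping-normalized; bidirectional curve fit relative to DMSO baseline.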

Read-out in assay [1]: Apolipoprotein A-V (APOA5) gene, APOA5 (gene 116519)
In words: LTEA_HepaRG_APOA5: Life Technologies and Expression Analysis (LTEA) Assay for Apolipoprotein A-V (APOA5) gene using HepaRG (AID 2283474). In short, it runs like this: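 HepaRG, 48 h chemical exposure in serum-free induction medium, 8-pt half-log series (top 100 uM), 0.5% DMSO vehicle, duplicates. Readout: APOA5 mRNA by qRT-PCR, housekeeping-normalized; bidirectional fit vs DMSO baseline.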

Read-out in assay [2]: Apoptosis regulator Bcl-2 (Homo sapiens) (UniProt P10415)
In words: LTEA_HepaRG_BCL2: Life Technologies and Expression Analysis (LTEA) Assay for Bcl-2 gene using HepaRG (AID 2283475). In short, it runs like this:
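qRT-PCR of BCL2 transcript, normalized to three housekeeping genes (ACTB, GAPDH, POLR2A), after 48 h chemical exposure of HepaRG cells; concentrations top 100 uM with half-log dilutions, 0.5% DMSO vehicle, duplicates; changes up or down fitted relative to vehicle.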

Read-out in assay [3]: Bcl-2 (BID) gene, BID (gene 637)
In words: LTEA_HepaRG_BID: Life Technologies and Expression Analysis (LTEA) Assay for Bcl-2 (BID) gene using HepaRG (AID 2283476). The method in brief: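 Duplicate 48 h treatments of HepaRG cells in serum-free induction medium spanned 100 uM downward in half-log steps, 0.5% DMSO. Transcript change quantified by qRT-PCR against three housekeeping genes, fitted up or down versus DMSO.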

Read-out in another assay: Caspase-3 (Homo sapiens) (UniProt P42574)
In words: LTEA_HepaRG_CASP3: Life Technologies and Expression Analysis (LTEA) Assay for cysteine-aspartic acid protease (CASP3) using HepaRG (AID 2283477). In short, it runs like this: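 HepaRG, 48 h exposure, 8 conc. (top 100 uM, half-log steps, duplicate), 0.5% DMSO vehicle; qRT-PCR of CASP3 transcript, housekeeping-normalised (ACTB/GAPDH/POLR2A); bidirectional curve fit vs DMSO baseline.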

Read-out in assay [4]: Cytochrome P450 (CYP24A1), CYP24A1 (gene 1591)
In words: LTEA_HepaRG_CYP24A1: Life Technologies and Expression Analysis (LTEA) Assay for Cytochrome P450 (CYP24A1) using HepaRG (AID 2283478). The method in brief: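 qRT-PCR read-out: CYP24A1 transcript levels normalized to three housekeeping genes, bidirectional curve fits against 0.5% DMSO baseline. Human HepaRG cells treated 48 h with chemicals at eight concentrations from 100 uM in half-log steps.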

Read-out in assay [5]: Cytochrome P450 (CYP1A2), CYP1A2 (gene 1544)
As to the kind of experiment: LTEA_HepaRG_CYP1A2: Life Technologies and Expression Analysis (LTEA) Assay for Cytochrome P450 (CYP1A2) using HepaRG (AID 2283479). In short, it runs like this:
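HepaRG, 48 h exposure, top 100 uM, half-log 8-pt, 0.5% DMSO vehicle, duplicates. Readout: TaqMan qRT-PCR of CYP1A2 mRNA, housekeeping-normalized (ACTB/GAPDH/POLR2A). Gain/loss fit relative to DMSO baseline.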

Read-out in assay [6]: cysteine-aspartic acid protease (CASP8), CASP8 (gene 841)
In words: LTEA_HepaRG_CASP8: Life Technologies and Expression Analysis (LTEA) Assay for cysteine-aspartic acid protease (CASP8) using HepaRG (AID 2283480). The method in brief:
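Concentration-response in duplicate up to 100 uM (half-log steps, 0.5% DMSO) on differentiated HepaRG cultures for 48 h. Expression change of CASP8 mRNA is determined by TaqMan qRT-PCR with housekeeping-gene normalization.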

Read-out in assay [7]: Cytochrome P450 (CYP2B6), CYP2B6 (gene 1555)
In words: LTEA_HepaRG_CYP2B6: Life Technologies and Expression Analysis (LTEA) Assay for Cytochrome P450 (CYP2B6) using HepaRG (AID 2283481). In short, it runs like this:
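Read-out is CYP2B6 mRNA by TaqMan qRT-PCR, normalized to three housekeeping genes and fitted bidirectionally against 0.5% DMSO baseline. Human HepaRG cells received test chemicals for 48 h, top concentration 100 uM, half-log dilutions.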

Read-out in assay [8]: Cytochrome P450 2C19 (Homo sapiens) (UniProt P33261)
In words: LTEA_HepaRG_CYP2C19: Life Technologies and Expression Analysis (LTEA) Assay for CYP2C19 using HepaRG (AID 2283482). The method in brief:
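HepaRG, 48 h chemical exposure, 8-pt half-log series from 100 uM in 0.5% DMSO, duplicates. Readout: CYP2C19 mRNA by TaqMan qRT-PCR, housekeeping-normalized. Bidirectional fit vs DMSO baseline; phenobarbital 1mM as induction control.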

Read-out in a further assay: CYP2C8 (gene 1558)
As to the kind of experiment: LTEA_HepaRG_CYP2C8: Life Technologies and Expression Analysis (LTEA) Assay for CYP2C8 using HepaRG (AID 2283483). In short, it runs like this: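 This is a transcriptional endpoint in HepaRG cultures: 48 h exposure, highest concentration 100 uM. CYP2C8 mRNA is quantified by TaqMan qRT-PCR.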

Read-out in a further assay: CYP2C9 (gene 1559)
As to the kind of experiment: LTEA_HepaRG_CYP2C9: Life Technologies and Expression Analysis (LTEA) Assay for CYP2C9 using HepaRG (AID 2283484). In short, it runs like this: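 Eight-point concentration-response (highest 100 uM, half-log dilutions) in HepaRG cells for 48 h; CYP2C9 expression by qRT-PCR normalized to ACTB, GAPDH, POLR2A. Bidirectional fit, DMSO baseline.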

Read-out in a further assay: CYP2E1 (gene 1571)
As to the kind of experiment: LTEA_HepaRG_CYP2E1: Life Technologies and Expression Analysis (LTEA) Assay for CYP2E1 using HepaRG (AID 2283485). In short, it runs like this: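 CYP2E1 transcript measured by Fluidigm qRT-PCR against three housekeeping genes in human HepaRG cells treated 48 h (top 100 uM, half-log steps, 0.5% DMSO vehicle). Gain or loss fitted relative to DMSO baseline.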

Read-out in a further assay: CYP4A11 (gene 1579)
As to the kind of experiment: LTEA_HepaRG_CYP4A11: Life Technologies and Expression Analysis (LTEA) Assay for CYP4A11 using HepaRG (AID 2283486). The method in brief: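 CYP4A11 transcript levels were quantified by TaqMan qRT-PCR after HepaRG human liver cells were treated for 48 hours with test chemicals (top 100 uM, half-log dilutions, 0.5% DMSO). Gain or loss of signal was fitted relative to DMSO.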

Read-out in assay [9]: Cytochrome P450 3A4 (Homo sapiens) (UniProt P08684)
As to the kind of experiment: LTEA_HepaRG_CYP3A4: Life Technologies and Expression Analysis (LTEA) Assay for CYP3A4 using HepaRG (AID 2283487). In short, it runs like this: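 Differentiated HepaRG cells in serum-free induction medium exposed in duplicate for 48 h to 8 half-log concentrations up to 100 uM in 0.5% DMSO. CYP3A4 mRNA measured by qRT-PCR normalized to ACTB, GAPDH and POLR2A; bidirectional fit versus DMSO.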

Read-out in assay [10]: DNA damage-inducible transcript 3 (DDIT3), DDIT3 (gene 1649)
In words: LTEA_HepaRG_DDIT3: Life Technologies and Expression Analysis (LTEA) Assay for DNA damage-inducible transcript 3 (DDIT3) using HepaRG (AID 2283488). In short, it runs like this: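 DDIT3 transcript was quantified by qRT-PCR with ACTB/GAPDH/POLR2A normalization after 48 h chemical treatment of differentiated HepaRG cells in 0.5% DMSO. Dosing was eight-point, half-log, top 100 uM, duplicate wells. Curves fitted bidirectionally versus DMSO.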

Read-out in assay [11]: Pro-epidermal growth factor (Homo sapiens) (UniProt P01133)
As to the kind of experiment: LTEA_HepaRG_EGF: Life Technologies and Expression Analysis (LTEA) Assay for Epidermal growth factor (EGF) using HepaRG (AID 2283489). The method in brief: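 qRT-PCR readout of EGF transcript after 48 h chemical exposure of HepaRG cells; eight concentrations from 100 uM down in half-log steps, duplicate wells, 0.5% DMSO vehicle. Bidirectional curve fitting against DMSO baseline.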

Read-out in assay [12]: Early growth response protein 1 (EGR1) transcription factor, EGR1 (gene 1958)
As to the kind of experiment: LTEA_HepaRG_EGR1: Life Technologies and Expression Analysis (LTEA) Assay for Early growth response protein 1 (EGR1) transcription factor using HepaRG (AID 2283490). The method in brief: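 EGR1 expression change in human HepaRG after 48 h chemical exposure, assessed by housekeeping-normalized qRT-PCR; concentration-response up to 100 uM, fitted in both directions against DMSO controls.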

Read-out in assay [13]: Ezrin (EZR), EZR (gene 7430)
In words: LTEA_HepaRG_EZR: Life Technologies and Expression Analysis (LTEA) Assay for Ezrin (EZR) using HepaRG (AID 2283491). The method in brief: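 Differentiated human HepaRG cells, 48 h after plating, were exposed in serum-free induction medium for 48 hours to eight half-log concentrations up to 100 uM in 0.5% DMSO. EZR mRNA was measured by TaqMan qRT-PCR, normalized to ACTB, GAPDH and POLR2A, and fitted bidirectionally against DMSO.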

Read-out in assay [14]: Cytochrome P450 3A7 (Homo sapiens) (UniProt P24462)
In words: LTEA_HepaRG_CYP3A7: Life Technologies and Expression Analysis (LTEA) Assay for CYP3A7 using HepaRG (AID 2283492). In short, it runs like this:
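CYP3A7 transcript levels were read by TaqMan qRT-PCR on Fluidigm arrays after 48 h chemical exposure of human HepaRG cells, with housekeeping-gene normalisation. Eight half-log concentrations up to 100 uM in 0.5% DMSO were tested in duplicate.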

Chain of Caspase-3 (Homo sapiens) (P42574 whole entry, looked up): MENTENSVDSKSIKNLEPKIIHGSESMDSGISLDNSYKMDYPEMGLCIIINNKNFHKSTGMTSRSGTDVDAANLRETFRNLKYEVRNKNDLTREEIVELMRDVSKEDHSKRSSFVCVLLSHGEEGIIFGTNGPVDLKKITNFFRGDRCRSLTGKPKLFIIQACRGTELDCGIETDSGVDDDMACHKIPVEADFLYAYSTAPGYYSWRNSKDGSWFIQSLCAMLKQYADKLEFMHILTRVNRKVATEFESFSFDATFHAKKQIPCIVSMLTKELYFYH
Chain of Apoptosis regulator Bcl-2 (Homo sapiens) (P10415 whole entry, looked up): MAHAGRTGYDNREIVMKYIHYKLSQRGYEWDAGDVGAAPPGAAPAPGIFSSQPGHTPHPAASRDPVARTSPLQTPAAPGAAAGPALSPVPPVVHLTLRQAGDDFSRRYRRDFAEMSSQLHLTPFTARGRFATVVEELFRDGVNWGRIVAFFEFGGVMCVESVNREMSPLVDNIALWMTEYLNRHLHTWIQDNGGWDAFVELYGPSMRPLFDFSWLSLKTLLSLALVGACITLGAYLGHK
Chain of Cytochrome P450 2C19 (Homo sapiens) (P33261 whole entry, looked up): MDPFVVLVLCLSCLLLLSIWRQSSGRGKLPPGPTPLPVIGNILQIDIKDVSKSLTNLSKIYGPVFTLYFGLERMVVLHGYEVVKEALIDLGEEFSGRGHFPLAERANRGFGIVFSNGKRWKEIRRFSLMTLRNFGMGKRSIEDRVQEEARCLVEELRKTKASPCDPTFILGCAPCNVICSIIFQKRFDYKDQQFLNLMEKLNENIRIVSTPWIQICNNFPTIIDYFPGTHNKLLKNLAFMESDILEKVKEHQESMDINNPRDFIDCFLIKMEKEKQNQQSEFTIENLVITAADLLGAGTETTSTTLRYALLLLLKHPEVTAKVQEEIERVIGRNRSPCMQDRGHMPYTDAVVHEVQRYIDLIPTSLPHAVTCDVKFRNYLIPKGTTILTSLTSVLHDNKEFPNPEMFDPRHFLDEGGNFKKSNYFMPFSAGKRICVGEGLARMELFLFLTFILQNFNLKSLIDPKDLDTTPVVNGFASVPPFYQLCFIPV
Chain of Cytochrome P450 3A7 (Homo sapiens) (P24462 whole entry, looked up): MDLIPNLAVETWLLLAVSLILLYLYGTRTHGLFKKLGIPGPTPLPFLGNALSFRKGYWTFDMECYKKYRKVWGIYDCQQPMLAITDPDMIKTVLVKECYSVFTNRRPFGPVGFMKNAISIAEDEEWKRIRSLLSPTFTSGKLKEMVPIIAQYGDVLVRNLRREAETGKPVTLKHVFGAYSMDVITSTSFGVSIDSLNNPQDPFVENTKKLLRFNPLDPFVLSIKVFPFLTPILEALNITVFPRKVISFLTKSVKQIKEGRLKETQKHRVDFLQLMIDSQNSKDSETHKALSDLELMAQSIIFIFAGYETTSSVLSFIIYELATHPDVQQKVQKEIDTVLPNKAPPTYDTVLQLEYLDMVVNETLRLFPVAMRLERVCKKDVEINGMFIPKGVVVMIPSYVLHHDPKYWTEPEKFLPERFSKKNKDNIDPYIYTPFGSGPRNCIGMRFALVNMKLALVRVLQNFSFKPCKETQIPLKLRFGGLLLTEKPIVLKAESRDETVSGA
Chain of Cytochrome P450 3A4 (Homo sapiens) (P08684 whole entry, looked up): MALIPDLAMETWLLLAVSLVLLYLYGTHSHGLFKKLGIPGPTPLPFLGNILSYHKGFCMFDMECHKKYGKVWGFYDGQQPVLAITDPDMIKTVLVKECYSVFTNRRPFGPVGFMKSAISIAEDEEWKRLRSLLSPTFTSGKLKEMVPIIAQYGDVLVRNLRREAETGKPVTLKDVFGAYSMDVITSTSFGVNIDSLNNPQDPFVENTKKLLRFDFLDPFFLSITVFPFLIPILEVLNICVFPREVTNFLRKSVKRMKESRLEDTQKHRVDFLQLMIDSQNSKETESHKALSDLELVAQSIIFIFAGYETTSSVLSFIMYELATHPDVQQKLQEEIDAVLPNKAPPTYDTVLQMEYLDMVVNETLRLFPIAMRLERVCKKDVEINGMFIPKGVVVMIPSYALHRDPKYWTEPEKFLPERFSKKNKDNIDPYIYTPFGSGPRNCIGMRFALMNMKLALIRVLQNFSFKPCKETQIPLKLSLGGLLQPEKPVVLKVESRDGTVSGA

In the case of `CCNS(=O)(=O)C(F)(F)C(F)(F)C(F)(F)C(F)(F)C(F)(F)C(F)(F)C(F)(F)C(F)(F)F`, the call (with BCL2L11 (gene 10018); in [2]; in assay [3]; in the assay with Caspase-3 (Homo sapiens); in [4]; in assay [5]) was inactive. Besides, the result (in assay [6]; in assay [7]; in [8]; with CYP2C8 (gene 1558); in the assay with CYP2C9 (gene 1559); in [9]) was inactive. Also, the result in assay [10], in assay [11], in assay [13] and in assay [14] was inactive. For the same compound, the AC50 in assay [1] was 48.2 µM (active); in the assay with CYP2E1 (gene 1571), 48.2 µM (active); with CYP4A11 (gene 1579), 12 µM (active); in assay [12], 35.6 µM (active).

Consider `Cc1ccc([N+](=O)[O-])cc1`, for which the outcome (in the assay with BCL2L11 (gene 10018); in [1]; in assay [2]; in assay [3]; with Caspase-3 (Homo sapiens); in assay [4]) was inactive. The outcome (in assay [5]; in assay [6]; with CYP2C8 (gene 1558); with CYP2C9 (gene 1559); in [10]; in assay [11]) was inactive. For the same compound, the compound was called inactive in assay [12], in [13] and in assay [14]. For the same compound, the half-maximal activity concentration (AC50) in assay [7] was 0.744 µM (active); in assay [8] it was 1.87 µM (active); with CYP2E1 (gene 1571), 20.2 µM (active); in the assay with CYP4A11 (gene 1579), 1.58 µM (active).

Consider `CCCCCCCCCCCCCN1CC(C)OC(C)C1` (stereo not drawn), for which the result (with BCL2L11 (gene 10018); in assay [1]; in assay [2]; in [3]; with Caspase-3 (Homo sapiens); in [4]) was inactive. Moreover, the result (in assay [6]; in assay [7]; in assay [8]; with CYP2C9 (gene 1559); with CYP2E1 (gene 1571); with CYP4A11 (gene 1579)) was inactive. In addition, the compound was classed as inactive in assay [9], in assay [10], in [11], in [12], in assay [13] and in assay [14]. In assay [5], the half-maximal activity concentration (AC50) was 50 µM (active).

In general, AC50 refers to the concentration giving half of the maximal activity seen.
